The source of these data is PubChem BioAssay (EPA / NIEHS).

For orientation: AC50 means the concentration at which the activity in the assay is half-maximal.

Results filed as inconclusive are left out. Calls of active or inactive are those of the source. The calls were made as follows: active = hit-call score of the fitted dose curve at least 0.9, where 1 is the maximum; inconclusive = response in the unintended direction; inactive = score below 0.9.

human Protein Tyrosine Phosphatase Non-receptor Type 6 (PTPN6), PTPN6 (gene 5777), sequence (P29350 whole entry, looked up): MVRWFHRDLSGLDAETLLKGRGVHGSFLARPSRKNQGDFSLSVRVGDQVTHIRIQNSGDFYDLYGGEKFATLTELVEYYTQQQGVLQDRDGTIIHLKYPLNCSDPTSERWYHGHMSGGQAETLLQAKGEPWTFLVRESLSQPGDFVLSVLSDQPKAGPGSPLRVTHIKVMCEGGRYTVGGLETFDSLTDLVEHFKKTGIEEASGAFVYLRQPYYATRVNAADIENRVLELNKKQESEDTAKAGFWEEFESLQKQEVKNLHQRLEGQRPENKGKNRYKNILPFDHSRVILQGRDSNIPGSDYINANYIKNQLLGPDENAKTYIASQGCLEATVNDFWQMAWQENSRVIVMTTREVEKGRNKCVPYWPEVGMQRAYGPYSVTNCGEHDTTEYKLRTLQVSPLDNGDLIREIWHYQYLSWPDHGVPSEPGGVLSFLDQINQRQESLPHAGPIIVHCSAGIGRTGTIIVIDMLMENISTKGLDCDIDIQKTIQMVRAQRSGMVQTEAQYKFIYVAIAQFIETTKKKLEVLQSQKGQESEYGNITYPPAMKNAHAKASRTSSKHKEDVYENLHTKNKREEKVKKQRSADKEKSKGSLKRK
human Protein Tyrosine Phosphatase Non-receptor Type 9 (PTPN9), PTPN9 (gene 5780), sequence (P43378 whole entry, looked up): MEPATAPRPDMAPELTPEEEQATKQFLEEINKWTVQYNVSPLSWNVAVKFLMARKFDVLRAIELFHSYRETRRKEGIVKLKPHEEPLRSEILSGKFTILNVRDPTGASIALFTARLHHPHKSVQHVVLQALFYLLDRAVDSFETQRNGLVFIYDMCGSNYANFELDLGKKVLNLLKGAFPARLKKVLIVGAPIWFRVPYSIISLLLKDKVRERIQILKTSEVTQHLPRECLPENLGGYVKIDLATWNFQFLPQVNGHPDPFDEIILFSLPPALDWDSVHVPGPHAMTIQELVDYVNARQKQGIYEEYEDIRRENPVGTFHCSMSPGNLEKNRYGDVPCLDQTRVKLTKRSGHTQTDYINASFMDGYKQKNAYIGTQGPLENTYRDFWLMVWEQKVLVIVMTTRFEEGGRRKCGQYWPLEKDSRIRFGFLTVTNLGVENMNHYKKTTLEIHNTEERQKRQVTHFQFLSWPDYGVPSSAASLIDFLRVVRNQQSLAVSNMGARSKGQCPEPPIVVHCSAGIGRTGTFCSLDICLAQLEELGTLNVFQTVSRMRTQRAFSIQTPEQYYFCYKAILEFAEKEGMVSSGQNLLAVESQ
human Vascular Endothelial Growth Factor Receptor 2 (VEGFR2), KDR (gene 3791), sequence (P35968 whole entry, looked up): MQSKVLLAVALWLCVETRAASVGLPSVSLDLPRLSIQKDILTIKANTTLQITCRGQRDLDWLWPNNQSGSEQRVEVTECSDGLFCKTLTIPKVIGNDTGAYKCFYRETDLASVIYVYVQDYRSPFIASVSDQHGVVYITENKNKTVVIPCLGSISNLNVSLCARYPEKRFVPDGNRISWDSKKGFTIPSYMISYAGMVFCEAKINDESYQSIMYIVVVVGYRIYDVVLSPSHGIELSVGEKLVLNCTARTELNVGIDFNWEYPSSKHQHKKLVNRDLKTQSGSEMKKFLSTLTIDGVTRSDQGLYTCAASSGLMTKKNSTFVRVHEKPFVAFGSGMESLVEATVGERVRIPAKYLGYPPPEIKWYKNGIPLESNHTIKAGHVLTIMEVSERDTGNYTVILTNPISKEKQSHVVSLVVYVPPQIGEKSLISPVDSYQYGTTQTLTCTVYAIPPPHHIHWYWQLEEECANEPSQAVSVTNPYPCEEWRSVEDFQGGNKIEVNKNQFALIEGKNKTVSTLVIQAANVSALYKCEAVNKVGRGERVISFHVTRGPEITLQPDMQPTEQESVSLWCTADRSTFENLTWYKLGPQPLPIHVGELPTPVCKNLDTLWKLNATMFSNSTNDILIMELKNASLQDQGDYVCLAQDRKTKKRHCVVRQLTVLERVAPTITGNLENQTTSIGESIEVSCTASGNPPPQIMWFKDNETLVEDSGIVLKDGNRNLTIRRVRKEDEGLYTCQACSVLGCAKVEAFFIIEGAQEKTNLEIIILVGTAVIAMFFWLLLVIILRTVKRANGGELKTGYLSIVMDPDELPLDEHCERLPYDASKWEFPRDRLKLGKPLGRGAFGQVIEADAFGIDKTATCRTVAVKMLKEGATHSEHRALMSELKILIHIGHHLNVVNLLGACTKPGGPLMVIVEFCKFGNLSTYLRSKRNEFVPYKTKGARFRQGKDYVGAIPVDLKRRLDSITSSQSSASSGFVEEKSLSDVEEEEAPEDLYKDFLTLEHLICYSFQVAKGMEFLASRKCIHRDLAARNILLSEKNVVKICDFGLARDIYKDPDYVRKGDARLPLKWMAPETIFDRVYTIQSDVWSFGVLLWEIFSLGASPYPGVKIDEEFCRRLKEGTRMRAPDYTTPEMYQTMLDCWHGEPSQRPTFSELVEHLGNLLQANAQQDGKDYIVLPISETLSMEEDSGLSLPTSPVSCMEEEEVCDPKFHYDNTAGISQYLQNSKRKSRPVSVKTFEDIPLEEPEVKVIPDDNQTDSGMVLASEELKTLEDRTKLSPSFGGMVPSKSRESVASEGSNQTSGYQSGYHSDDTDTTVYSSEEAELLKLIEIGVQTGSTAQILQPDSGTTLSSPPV

For the first assay, the target named is Tyrosine-protein phosphatase non-receptor type 13 (Homo sapiens) (UniProt Q12923). Nature of the assay: NVS_ENZ_hPTPN13: NovaScreen (NVS) Enzymatic Assay for human Protein Tyrosine Phosphatase Non-receptor Type 13 (PTPN13) (AID 2283205). An outline of the steps:
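Screened first at a single 25 uM in duplicate; compounds passing the threshold (e.g. 30% inhibition) were rerun in concentration series, top 50 uM. Recombinant enzyme, fluorescent substrate, mobility-shift separation, 0.5 h read. Data fitted as inhibition relative to DMSO.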
Regarding `O=Cc1ccco1`, the half-maximal activity concentration (AC50) is 0.13 µM (active).

For the compound `CCNS(=O)(=O)C(F)(F)C(F)(F)C(F)(F)C(F)(F)C(F)(F)C(F)(F)C(F)(F)C(F)(F)F`, the result was inactive.

Consider `O=C1CCCO1`, for which the result was inactive.

The target in another assay is human Protein Tyrosine Phosphatase Non-receptor Type 2 (PTPN2), PTPN2 (gene 5771) (UniProt P17706). The experiment in a line: NVS_ENZ_hPTPN2: NovaScreen (NVS) Enzymatic Assay for human Protein Tyrosine Phosphatase Non-receptor Type 2 (PTPN2) (AID 2283207). An outline of the steps: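 Activity measured as fluorescence after mobility-shift separation of substrate and product, 1 h after compound. Duplicate single-point 25 uM primary testing, concentration series for actives; inhibition scored as signal loss relative to DMSO baseline.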
human Protein Tyrosine Phosphatase Non-receptor Type 2 (PTPN2), PTPN2 (gene 5771), sequence (P17706 whole entry, looked up): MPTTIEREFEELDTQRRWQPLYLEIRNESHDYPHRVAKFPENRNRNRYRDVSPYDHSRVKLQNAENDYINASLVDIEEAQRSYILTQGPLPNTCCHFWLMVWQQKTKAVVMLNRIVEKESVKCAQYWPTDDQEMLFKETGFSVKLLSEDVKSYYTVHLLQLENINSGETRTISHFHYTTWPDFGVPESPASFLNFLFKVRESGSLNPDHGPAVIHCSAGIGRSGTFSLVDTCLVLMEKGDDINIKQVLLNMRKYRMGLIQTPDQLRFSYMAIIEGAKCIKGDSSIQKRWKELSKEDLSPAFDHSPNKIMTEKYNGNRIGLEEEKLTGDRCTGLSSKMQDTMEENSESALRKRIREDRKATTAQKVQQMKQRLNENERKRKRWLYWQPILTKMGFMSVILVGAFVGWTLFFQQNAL
`Cn1cc(-c2ccccc2)c(=O)c(-c2cccc(C(F)(F)F)c2)c1`: the AC50 is 0.115 µM (active).

As to `CCNS(=O)(=O)C(F)(F)C(F)(F)C(F)(F)C(F)(F)C(F)(F)C(F)(F)C(F)(F)C(F)(F)F`, the outcome was inactive.

Consider `c1ccc2c(c1)oc1ccccc12`, for which the call was inactive.

With `Clc1ccc(C(c2ccc(Cl)cc2)C(Cl)(Cl)Cl)cc1`, the call was inactive.

For another assay, the target named is human Protein Tyrosine Phosphatase Non-receptor Type 9 (PTPN9), PTPN9 (gene 5780) (UniProt P43378). The experiment in a line: NVS_ENZ_hPTPN9: NovaScreen (NVS) Enzymatic Assay for human Protein Tyrosine Phosphatase Non-receptor Type 9 (PTPN9) (AID 2283209). How it is done:
NVS_ENZ_hPTPN9 is a biochemical, single-readout assay that uses extracted gene-proteins from SF9 in a cell-free assay. Measurements were taken 1.33 hours after chemical dosing in a 384-well plate.NVS_ENZ_hPTPN9 is one of one assay component(s) measured or calculated from the NVS_ENZ_hPTPN9 assay. It is designed to make measurements of enzyme activity, a form of enzyme reporter, as detected with fluorescence intensity signals by Fluorescence and electrophoretic mobility shift technology.Data from the assay component NVS_ENZ_hPTPN9 was analyzed into 1 assay endpoint. This assay endpoint, NVS_ENZ_hPTPN9, was analyzed in the positive analysis fitting direction relative to DMSO as the negative control and baseline of activity. Using a type of enzyme reporter, loss-of-signal activity can be used to understand changes in the enzymatic activity as they relate to the gene PTPN9. Furthermore, this assay endpoint can be referred to as a primary readout, because this assay has produced multiple assay endpoints where this one serves a enzymatic activity function. To generalize the intended target to other relatable targets, this assay endpoint is annotated to the phosphatase intended target family, where the subfamily is non-receptor tyrosine phosphatase.
(§1) Binding assays used specific radioligands (tritiated, iodinated) with non-radioactive competitive displacement ligands in agonist or antagonist protocols (as indicated) and various reference compounds and inhibitors to titrate specific binding to receptors and transporters. Most enzyme assays (CYPs, kinases, phosphatases, proteases, HDACs) used recombinant protein and specific substrates (fluorescence mostly, some colorimetric and radioactive) and inhibitors, followed by a biochemical separation of substrate and product. All assays for the biochemical HTS were initially run in duplicate at a single concentration (10 uM for CYP450 assays and 25 uM for all others). Assay-chemical combinations meeting a pre-defined threshold (e.g., 30% inhibition and other criteria defined below) were then run in singleton concentration-response format with maximum concentration of 20 uM for CYPs and 50 uM for all others. Each assay was run with positive and negative controls, and concurrent controls on every plate. The follow-up (secondary) screen tested active chemical-pairs in concentration series, as well as a few additional assays not tested in the primary screen, some selected negative inactives, and several cases re-run in the concentration series for confirmatory purposes.
As for `ClC1=C(Cl)[C@]2(Cl)[C@H]3[C@H]([C@@H]4C=C[C@H]3C4)[C@@]1(Cl)C2(Cl)Cl`, the outcome was inactive.

With `CCCCCOC(=O)c1ccccc1C(=O)OCCCCC`, the compound was classed as inactive.

On to `CCN(CC)CCO`, for which the compound was called inactive.

Take `CCNS(=O)(=O)C(F)(F)C(F)(F)C(F)(F)C(F)(F)C(F)(F)C(F)(F)C(F)(F)C(F)(F)F`: the result was inactive.

As to `CN(C)c1ccc(C(=O)c2ccc(N(C)C)cc2)cc1`, the AC50 was 41.7 µM (active).

In the case of `Clc1ccc(C(c2ccc(Cl)cc2)C(Cl)(Cl)Cl)cc1`, the result was inactive.

In the case of `Nc1ccc(Oc2ccc(N)cc2)cc1`, the result was inactive.

Take `CCN(CC)N=O`: the call was inactive.

As for `Oc1ccc2ccc3cccc4ccc1c2c34`, the concentration at half-maximal activity (AC50) was 1.44 µM (active).

The next assay addresses human Protein Tyrosine Phosphatase Non-receptor Type 6 (PTPN6), PTPN6 (gene 5777) (UniProt P29350). The experiment in a line: NVS_ENZ_hPTPN6: NovaScreen (NVS) Enzymatic Assay for human Protein Tyrosine Phosphatase Non-receptor Type 6 (PTPN6) (AID 2283210). An outline of the steps:
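Recombinant human PTPN6 from SF9 cells, enzyme activity followed by fluorescence after mobility-shift separation of substrate and product at 1.33 h. Chemicals first tested at a single 25 uM in duplicate, then confirmed across concentration series; loss of signal relative to DMSO.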
Turning to `CC(C)(C)OOC(C)(C)CCC(C)(C)OOC(C)(C)C`, the AC50 is 39 µM (active).

`OCCCBr`: the result was inactive.

In the case of `CN(C)[C@@H]1C(=O)C(C(N)=O)=C(O)[C@@]2(O)C(=O)C3=C(O)c4c(O)cccc4[C@@](C)(O)[C@H]3C[C@@H]12`, the AC50 was 25 µM (active).

Take `O=P(OCCCl)(OCCCl)OCCCl`: the result was inactive.

With `C[N+](C)(C)CC1CO1` (stereo unspecified), the compound was classed as inactive.

For the compound `O=C1CCCO1`, the compound was classed as inactive.

Consider `c1ccc2c(c1)oc1ccccc12`, for which the compound was called inactive.

Turning to `Clc1ccc(C(c2ccc(Cl)cc2)C(Cl)Cl)cc1`, the call was inactive.

As for `Clc1ccc(C(c2ccc(Cl)cc2)C(Cl)(Cl)Cl)cc1`, the compound was called inactive.

Take `Nc1ccc(Oc2ccc(N)cc2)cc1`: the AC50 was 17 µM (active).

In the case of `CC(C)(OOC(C)(C)c1ccccc1)c1ccccc1`, the compound was called inactive.

Take `CC(C)(C)OOC(=O)c1ccccc1`: the call was inactive.

Consider `CCC(C)c1ccc(O)cc1` (stereo unspecified), for which the result was inactive.

On to `c1ccc(C2CO2)cc1` (stereo unspecified), for which the call was inactive.

As for `O=[N+]([O-])c1ccc(Oc2ccc(Cl)cc2Cl)cc1`, the result was inactive.

The target of the next assay is human Rho Associated Coiled-coil Containing Protein Kinase 1 (ROCK1), ROCK1 (gene 6093) (UniProt Q13464). Nature of the assay: NVS_ENZ_hROCK1: NovaScreen (NVS) Enzymatic Assay for human Rho Associated Coiled-coil Containing Protein Kinase 1 (ROCK1) (AID 2283214). An outline of the steps: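 Compounds first run in duplicate at 25 uM against recombinant human ROCK1, then followed in concentration series. Kinase activity was read 1 h post-dosing by fluorescence with mobility-shift separation, as signal loss relative to DMSO.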
In the case of `CCCCCCCCCCCCCN1CC(C)OC(C)C1` (stereo unspecified), the call was inactive.

`CCC12COCN1COC2`: the result was inactive.

For the compound `ClC1=C(Cl)C2(Cl)C3C(Cl)C=CC3C1(Cl)C2(Cl)Cl` (stereo unspecified), the outcome was inactive.

The target in the next assay is human Protein Tyrosine Phosphatase Receptor Type M (PTPRM), PTPRM (gene 5797) (UniProt P28827). The experiment in a line: NVS_ENZ_hPTPRM: NovaScreen (NVS) Enzymatic Assay for human Protein Tyrosine Phosphatase Receptor Type M (PTPRM) (AID 2283215). The method in brief: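 Read-out is fluorescence after electrophoretic separation of substrate and product, taken 1.33 h post-dosing with recombinant enzyme. Compounds screened at 25 uM in duplicate, then concentration series for actives; activity as signal loss relative to DMSO.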
In the case of `OCCCBr`, the AC50 was 13 µM (active).

Take `CCNS(=O)(=O)C(F)(F)C(F)(F)C(F)(F)C(F)(F)C(F)(F)C(F)(F)C(F)(F)C(F)(F)F`: the compound was called inactive.

For `c1ccc2c(c1)oc1ccccc12`, the compound was called inactive.

For `CCN(CC)N=O`, the outcome was inactive.

Another assay deals with human Tyrosine Protein Kinase Receptor Tie-2 (Tie2), TEK (gene 7010) (UniProt Q02763). Nature of the assay: NVS_ENZ_hTie2: NovaScreen (NVS) Enzymatic Assay for human Tyrosine Protein Kinase Receptor Tie-2 (Tie2) (AID 2283225). The method in brief: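 Substrate and product were separated by mobility shift and detected by fluorescence after a 1-hour reaction with recombinant Tie2. Chemicals passing a 25 uM single-point screen were titrated to a maximum of 50 uM. Results were normalized to DMSO baseline.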
human Tyrosine Protein Kinase Receptor Tie-2 (Tie2), TEK (gene 7010), sequence (Q02763 whole entry, looked up): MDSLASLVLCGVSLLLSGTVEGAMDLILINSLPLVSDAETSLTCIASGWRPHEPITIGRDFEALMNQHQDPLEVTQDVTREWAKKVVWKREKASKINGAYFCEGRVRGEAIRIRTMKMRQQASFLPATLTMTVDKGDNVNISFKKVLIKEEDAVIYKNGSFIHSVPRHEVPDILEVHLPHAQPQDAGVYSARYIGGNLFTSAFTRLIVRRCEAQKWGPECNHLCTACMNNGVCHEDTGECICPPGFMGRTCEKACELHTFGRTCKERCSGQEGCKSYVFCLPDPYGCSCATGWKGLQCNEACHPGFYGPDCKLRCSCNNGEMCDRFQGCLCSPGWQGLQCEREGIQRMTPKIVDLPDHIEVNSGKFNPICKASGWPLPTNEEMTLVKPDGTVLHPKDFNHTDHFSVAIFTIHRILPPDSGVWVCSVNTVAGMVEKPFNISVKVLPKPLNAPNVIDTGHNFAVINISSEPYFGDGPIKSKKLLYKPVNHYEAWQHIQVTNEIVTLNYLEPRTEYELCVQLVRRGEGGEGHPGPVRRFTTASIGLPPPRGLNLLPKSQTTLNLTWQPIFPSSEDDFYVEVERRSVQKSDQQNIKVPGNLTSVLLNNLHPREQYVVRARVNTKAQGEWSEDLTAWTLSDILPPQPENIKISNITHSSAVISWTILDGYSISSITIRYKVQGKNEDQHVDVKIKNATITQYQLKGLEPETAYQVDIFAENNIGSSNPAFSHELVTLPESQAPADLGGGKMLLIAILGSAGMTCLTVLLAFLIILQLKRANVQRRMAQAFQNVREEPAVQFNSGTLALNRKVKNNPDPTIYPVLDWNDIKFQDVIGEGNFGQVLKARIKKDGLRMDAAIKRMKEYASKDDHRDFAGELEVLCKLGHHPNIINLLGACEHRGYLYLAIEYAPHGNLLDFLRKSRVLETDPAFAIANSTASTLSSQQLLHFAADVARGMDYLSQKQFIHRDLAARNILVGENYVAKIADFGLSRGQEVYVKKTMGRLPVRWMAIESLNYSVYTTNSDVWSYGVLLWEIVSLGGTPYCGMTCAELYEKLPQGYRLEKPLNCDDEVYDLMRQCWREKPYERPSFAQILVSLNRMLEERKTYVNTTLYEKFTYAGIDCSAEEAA
Take `CCNS(=O)(=O)C(F)(F)C(F)(F)C(F)(F)C(F)(F)C(F)(F)C(F)(F)C(F)(F)C(F)(F)F`: the result was inactive.

Turning to `CCN(CC)N=O`, the outcome was inactive.

In the case of `Oc1ccc2ccc3cccc4ccc1c2c34`, the AC50 was 13.6 µM (active).

For the next assay, the target named is human Vascular Endothelial Growth Factor Receptor 2 (VEGFR2), KDR (gene 3791) (UniProt P35968). The experiment in a line: NVS_ENZ_hVEGFR2: NovaScreen (NVS) Enzymatic Assay for human Vascular Endothelial Growth Factor Receptor 2 (VEGFR2) (AID 2283230). An outline of the steps:
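Cell-free recombinant VEGFR2 kinase, fluorescent substrate with electrophoretic mobility-shift separation; read 1 h after dosing. Screened at 25 uM in duplicate, hits to concentration-response up to 50 uM; loss-of-signal versus DMSO.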
Take `ClC1=C(Cl)[C@]2(Cl)[C@H]3[C@H]([C@@H]4C=C[C@H]3C4)[C@@]1(Cl)C2(Cl)Cl`: the call was inactive.

As for `CCNS(=O)(=O)C(F)(F)C(F)(F)C(F)(F)C(F)(F)C(F)(F)C(F)(F)C(F)(F)C(F)(F)F`, the result was inactive.

`Clc1ccc(C(c2ccc(Cl)cc2)C(Cl)Cl)cc1`: the result was inactive.

Consider `Clc1ccc(C(c2ccc(Cl)cc2)C(Cl)(Cl)Cl)cc1`, for which the outcome was inactive.

`CC(C)(OOC(C)(C)c1ccccc1)c1ccccc1`: the compound was classed as inactive.

Take `CCN(CC)N=O`: the call was inactive.

The next assay deals with sheep Cyclooxygenase-2 (Cox2), PTGS2 (gene 443460) (UniProt P79208). The experiment in a line: NVS_ENZ_oCOX2: NovaScreen (NVS) Enzymatic Assay for sheep Cyclooxygenase-2 (Cox2) (AID 2283231). On the procedure: NVS_ENZ_oCOX2 is a biochemical, single-readout assay that uses extracted gene-proteins from Ovine placenta in a tissue-based cell-free assay. Measurements were taken 0.66 hour after chemical dosing in a 96-well plate.NVS_ENZ_oCOX2 is one of one assay component(s) measured or calculated from the NVS_ENZ_oCOX2 assay. It is designed to make measurements of enzyme activity, a form of enzyme reporter, as detected with absorbance signals by Colorimetric technology.Data from the assay component NVS_ENZ_oCOX2 was analyzed into 1 assay endpoint. This assay endpoint, NVS_ENZ_oCOX2, was analyzed in the positive analysis fitting direction relative to DMSO as the negative control and baseline of activity. Using a type of enzyme reporter, loss-of-signal activity can be used to understand changes in the enzymatic activity as they relate to the gene PTGS2. Furthermore, this assay endpoint can be referred to as a primary readout, because this assay has produced multiple assay endpoints where this one serves a enzymatic activity function. To generalize the intended target to other relatable targets, this assay endpoint is annotated to the oxidoreductase intended target family, where the subfamily is cyclooxygenase.
sheep Cyclooxygenase-2 (Cox2), PTGS2 (gene 443460), sequence (P79208 whole entry, looked up): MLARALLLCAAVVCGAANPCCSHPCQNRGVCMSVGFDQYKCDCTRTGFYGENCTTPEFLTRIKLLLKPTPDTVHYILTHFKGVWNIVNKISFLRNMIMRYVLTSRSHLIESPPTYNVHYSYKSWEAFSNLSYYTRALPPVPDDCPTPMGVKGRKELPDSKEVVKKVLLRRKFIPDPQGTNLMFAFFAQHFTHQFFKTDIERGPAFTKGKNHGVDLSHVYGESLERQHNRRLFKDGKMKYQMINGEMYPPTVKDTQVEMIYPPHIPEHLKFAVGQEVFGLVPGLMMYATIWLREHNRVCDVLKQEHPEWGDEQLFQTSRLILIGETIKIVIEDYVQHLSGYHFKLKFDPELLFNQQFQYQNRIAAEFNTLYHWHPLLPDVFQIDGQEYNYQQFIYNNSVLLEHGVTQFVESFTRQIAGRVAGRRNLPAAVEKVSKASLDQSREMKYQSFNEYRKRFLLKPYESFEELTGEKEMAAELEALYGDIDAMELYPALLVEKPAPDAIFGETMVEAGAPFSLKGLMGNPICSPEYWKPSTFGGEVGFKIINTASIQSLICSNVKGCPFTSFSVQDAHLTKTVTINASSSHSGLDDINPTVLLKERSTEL
as §1
On to `CN(C)[C@@H]1C(=O)C(C(N)=O)=C(O)[C@@]2(O)C(=O)C3=C(O)c4c(O)cccc4[C@@](C)(O)[C@H]3C[C@@H]12`, for which the half-maximal activity concentration (AC50) is 11.4 µM (active).

In the case of `O=P(OCCCl)(OCCCl)OCCCl`, the call was inactive.

On to `CN(C)c1ccc(C(=O)c2ccc(N(C)C)cc2)cc1`, for which the AC50 is 13 µM (active).

Turning to `CC(C)(C)OOC(=O)c1ccccc1`, the compound was classed as inactive.
